Test results as given in PubChem BioAssay.
Results with a measured potency or affinity are listed apart. Inconclusive results are not listed. Activity calls are given as the source filed them. Unless noted, no rule for the calls is given here.

Assays:
[1] = inhibitors of PAX8-driven TPO luciferase reporter, dose response, RMG-I cells, cherry-pick (AID 687027;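 active = every replicate test run called active, with the signal dropping as expected and potency within twice the top valid dose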)
[2] = cytotoxicity in PAX8-dependent RMG-1 cells, dose response, cell-based, cherry-pick (AID 687029;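 active = signal drop whose fitted half-maximal concentration is at most twice the top valid dose, in every test run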;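 also: cells exposed to compound for 96 hours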)
[3] = inhibitors of CMV-promoter luciferase reporter, dose response, counter-screen for Pax8 inhibitor project, cell-based, HEK293, luminescence, dry powder (AID 743020;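 active = signal-lowering compounds whose fitted half-maximal concentration is at or below twice the top tested dose in every run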;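 also: HEK293 cells stably expressing the CMV luciferase reporter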)
[4] = non-specific cell cytotoxicity, dose response, cytotoxicity control for PAX8 inhibitor project, plate reader, dry powder samples (AID 743021)
[5] = cytotoxicity in IOSE-T80 ovarian epithelial cells, dose response, selectivity assay for PAX8 inhibitor project, cell-based, cherry-pick (AID 687032;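 active = fitted half-maximal concentration for viability loss no higher than twice the top valid dose, in every repeat run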;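 also: cells exposed to compound for 96 h before reading; 0% = neutral control wells and -100% = 2 µM mitoxantrone kill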)
[6] = IGROV1 ovarian cancer cell cytotoxicity, dose response, PAX8 inhibitor project, plate reader, dry powder samples (AID 743043);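 also: more negative means fewer viable cells or more cytotoxicity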
[7] = NIH:OVCAR-3 ovarian cancer cell cytotoxicity, dose response, PAX8 inhibitor project, plate reader, dry powder samples (AID 743044); details: max activity: at 35 µM, active compounds read low unless noted
[8] = IOSE-T80 ovarian epithelial cell cytotoxicity, dose response, cytotoxicity control for PAX8 inhibitor project, plate reader, dry powder samples (AID 743045);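 also: 0% = neutral control median and -100% = positive control median; more negative values mean more cell killing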
[9] = cytotoxicity in OVCAR8 ovarian cancer cells, dose response, PAX8 project, cell-based, plate reader, dry powder samples (AID 743197)

Nc1ncn([C@H]2C[C@H](O)[C@@H](CO)O2)c(=O)n1
inactive: outcome [1] | outcome [2] | outcome [3] | outcome [4]

O=C(Nc1ccccc1)N1CCCCN2[C@@H](CO)[C@@H](c3ccc(C#Cc4ccccc4)cc3)[C@@H]2C1
inactive: outcome [1] | outcome [2] | outcome [3] | outcome [4]

Cc1nn(CCO)c2nc(-c3cccs3)cc(C(F)(F)F)c12
inactive: outcome [1] | outcome [2] | outcome [5] | outcome [4]

O=C(Cc1ccccc1)c1ccccc1C(=O)N1CCCCC1
inactive: outcome [1] | outcome [2] | outcome [3] | outcome [4]

CCCCC(=O)N1CCN(c2ccc(OC)cc2[N+](=O)[O-])CC1
inactive: outcome [1] | outcome [2] | outcome [5] | outcome [4]

Cc1cccc(OCc2nc(-c3cccnc3)no2)c1
inactive: outcome [1] | outcome [2] | outcome [5] | outcome [4]

CC(=O)N/C(=C\c1ccccc1)C(=O)OCC(=O)NC1CCCC1
inactive: outcome [1] | outcome [2] | outcome [3] | outcome [4]

COc1ccccc1NC1=Nc2cccc3cccc1c23
inactive: outcome [1] | outcome [2] | outcome [5] | outcome [4]

CC1CCN(CCOc2ccc(OCc3ccccc3)cc2)CC1
inactive: outcome [1] | outcome [2] | outcome [5] | outcome [4]

Cc1cc(=O)oc2ccc(OC(=O)CN3C(=O)c4cccc([N+](=O)[O-])c4C3=O)cc12
inactive: outcome [1] | outcome [2] | outcome [5] | outcome [4]

O=[N+]([O-])c1ccc2nc(SCc3cn4ccccc4n3)[nH]c2c1
inactive: outcome [1] | outcome [2] | outcome [5] | outcome [4]

O=C(CSc1cccc[n+]1[O-])Nc1cc(S(=O)(=O)N2CCOCC2)ccc1N1CCOCC1
inactive: outcome [1] | outcome [2] | outcome [5] | outcome [4]

Cc1ccc(/C=N/NC(=O)c2ccccn2)o1
inactive: activity change, negative = inhibition [1] 80.8% [at 8 µM] | outcome [2] | outcome [5] | outcome [4]

Cc1cccc(C(=O)Oc2ccc(/C=N/NC(=O)c3ccccc3O)cc2)c1
inactive: outcome [1] | outcome [2] | outcome [5] | outcome [4]

COc1ccc(NC(=O)c2nn(C34CC5CC(CC(C5)C3)C4)cc2[N+](=O)[O-])cc1
inactive: outcome [1] | outcome [2] | outcome [3] | outcome [4]

CCNC(=O)C1(C)CCN(C(=O)c2ccccc2F)C1 (stereo not given)
inactive: outcome [1] | outcome [2] | outcome [3] | outcome [4]

OCC1CCCN(C(=S)Nc2ccc(OC(F)F)cc2)C1 (stereo not given)
inactive: outcome [1] | outcome [2] | outcome [4]

Cc1ccc(/C=C/C(=O)N2CCN(c3cccc(C(F)(F)F)c3)CC2)cc1
inactive: outcome [1] | outcome [2] | outcome [4]

COc1ccc(C(=O)N/N=C/c2ccc(OC(=O)c3cccs3)cc2)cc1
inactive: outcome [1] | outcome [2] | outcome [4]

CCCCCC(=O)N/N=C(\C)c1ccc(N2CCCCC2)cc1
inactive: outcome [1] | outcome [2] | outcome [4]

CO[C@@H]1CN(C)C(=O)c2cc(NC(=O)c3nc4ccccc4s3)ccc2OC[C@H](C)NC[C@H]1C
inactive: outcome [1] | outcome [2] | outcome [3] | outcome [4] | outcome [6] | max activity [7] -38.8% [at 30 µM, active compounds read low] | outcome [8] | outcome [9]

CCCCC1Cc2[nH]c(=S)[nH]c(=O)c2C(c2ccc(F)cc2)O1 (stereo not given)
inactive: outcome [1] | outcome [2] | outcome [3] | outcome [4]

CC(=O)C1=C(O)C(=O)N(CCc2ccccc2)C1c1ccccc1[N+](=O)[O-] (stereo not given)
inactive: outcome [1] | outcome [2] | outcome [4]

Cc1cnc(NC(=O)CSc2nnc(C)n2N)s1
inactive: outcome [1] | outcome [2] | outcome [3] | outcome [4]
